Bioassay records from PubChem.
SENP7 inh = SENP7 protease inhibitors, primary screen, biochemical, luminescence, uHTS. hit rate 1.5% among 330,000. inhibition, % at 5 µM. Sentrin-specific protease 7 (Homo sapiens), Q9BQF6. recombinant SENP7, Z-RLRGG-aminoluciferin luminescence, 40 min;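 active means inhibition above about 50% at the single test dose, limit read from the data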;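 further: plate controls were DMSO with enzyme for no effect and no enzyme buffer wells for full effect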
Target sequence (Q9BQF6 706-1050 limits assumed): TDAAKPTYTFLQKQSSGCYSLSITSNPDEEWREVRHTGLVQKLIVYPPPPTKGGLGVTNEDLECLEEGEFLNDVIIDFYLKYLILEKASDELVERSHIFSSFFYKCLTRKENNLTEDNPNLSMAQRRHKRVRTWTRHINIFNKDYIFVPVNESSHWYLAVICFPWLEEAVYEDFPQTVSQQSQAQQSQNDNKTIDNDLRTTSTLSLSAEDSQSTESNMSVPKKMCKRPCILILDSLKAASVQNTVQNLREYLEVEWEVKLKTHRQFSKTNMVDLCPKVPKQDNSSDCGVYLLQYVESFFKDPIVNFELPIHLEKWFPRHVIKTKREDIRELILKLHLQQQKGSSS
SENP6 inh = SENP6 protease inhibitors, primary screen, biochemical, luminescence, uHTS; Sentrin-specific protease 6 (Homo sapiens), Q9GZR1; Recombinant SENP6 catalytic domain, aminoluciferin luminescence; inhibition, % at 10 µM; hit rate 1.8% among 330,000;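 active means inhibition above about 50% at the single tested dose, limit read from the data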;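 further: plate controls were DMSO wells with enzyme for no effect and DMSO wells lacking enzyme for full effect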
SENP8 block-1 = SENP8 protease inhibitors, primary screen, biochemical, luminescence; hit rate 1.2% among 330,000; AID 2540, 2010; purified SENP8, Z-RLRGG-aminoluciferin cleavage; inhibition, % at 10 µM; Sentrin-specific protease 8 (Homo sapiens), Q96LD8; in the data active means inhibition above about 50%
Target sequence (Q96LD8 whole entry, looked up): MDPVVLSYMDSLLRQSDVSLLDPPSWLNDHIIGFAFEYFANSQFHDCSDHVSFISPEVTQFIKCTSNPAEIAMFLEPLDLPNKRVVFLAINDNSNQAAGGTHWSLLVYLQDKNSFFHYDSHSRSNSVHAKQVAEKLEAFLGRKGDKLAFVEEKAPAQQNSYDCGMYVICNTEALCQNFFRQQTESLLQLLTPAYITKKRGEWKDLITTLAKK
HSP90 inh = HSP90 inhibitors, primary screen, cell lysate, luminescence | AID 1789, 2009 | hit rate 0.91% among 290,000 | Rabbit reticulocyte lysate, luciferase refolding luminescence, 3 h | inhibition, % at 5.6 µM;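 active means inhibition above the screen-wide mean plus 3 SD, computed separately per campaign, cut at about 16% in these data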;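 further: 0% = DMSO wells and 100% = 60 µM geldanamycin wells; inhibitors lower the luminescence because luciferase stays unfolded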
LGR2 antag = inhibitors of bursicon-induced LGR2 CRE-luciferase signal, primary screen, cell-based, HEK293, CRE-luciferase reporter, bursicon stimulation; Drosophila bursicon receptor LGR2 (rickets); bursicon-stimulated, 4 h; inhibition, % at 9.99 µM; hit rate 0.35% among 380,000; AID 720647, 2013;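 active means drop in luminescence signal, shown as inhibition above about 50% in the replicate tests, limit read from the data, passing the limit was not always enough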;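 further: agonist challenge used bursicon conditioned medium at about half maximal strength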
SENP8 block-2 = human SENP8 protease inhibitors, primary screen, biochemical, fluorescence, Nedd8 protein substrate, uHTS; hit rate 0.64% among 360,000; inhibition, % at 20 µM; Sentrin-specific protease 8 (Homo sapiens), Q96LD8; recombinant SENP8; in the data active means inhibition mostly above about 40%, no sharp cut-off; inactive means mostly below about 27%
SENP8 conf = human SENP8 protease inhibitors, confirmation, biochemical, Nedd8 protein substrate, single concentration. shares compounds with SENP8 block-2. AID 624319, 2012. purified SENP8, Nedd8-AMC/pro-Nedd8 cleavage fluorescence, 30 min. inhibition, % at 25 µM. hit rate 15% among 1,400; in the data active means inhibition mostly above about 39%, no sharp cut-off; inactive means mostly below about 34%
* marks the source's active call; other numbers are inactive results; x = no result shown; ! = not confirmed by another sample. Hits are enriched below; roughly 2.3% of the tested compounds scored in any of these assays.

SMILES | SENP7 inh | SENP6 inh | SENP8 block-1 | HSP90 inh | LGR2 antag | SENP8 block-2 | SENP8 conf
CC(=O)NCC(=O)N[C@@H](CC(=O)OCc1ccccc1)C(=O)OCc1ccccc1 | 1 | -11 | -2 | -2 | -27 | 44* | 22
COc1cc(C)c(C(=O)Oc2cc(C)c(C(=O)O)c(O)c2C)c(OC)c1C | 12 | -5 | -13 | 0 | 9 | 44* | 15
C[C@@H]1CN([C@@H](C)CO)C(=O)c2cccc(NC(=O)Nc3ccccc3)c2O[C@H]1CN(C)C(=O)NC1CCCCC1 | x | x | x | x | 6 | x | x
O=[N+]([O-])c1ccc(N2CCN(c3nc(-c4ccc(Cl)cc4)cs3)CC2)cc1 | 6 | -12 | -7 | 11 | x | 43* | -9
Cc1c(C)c(C)c(C(=O)C2CCN(c3ccc([N+](=O)[O-])cn3)CC2)c(C)c1C | 0 | 5 | 6 | 2 | 5 | 44* | 16
CC(C)(C)NC(=O)NC(=O)C[n+]1ccc(Cc2ccc([N+](=O)[O-])cc2)cc1 | 7 | 15 | 10 | 13 | 18 | 50* | 17
C[C@@H]1CN([C@H](C)CO)C(=O)c2cc(C3=CCCC3)cnc2O[C@@H]1CN(C)C(=O)c1ccccn1 | x | x | x | x | 8 | x | x
COc1ccc(CN(C)C[C@H]2Oc3c(NS(=O)(=O)c4cccs4)cccc3C(=O)N([C@H](C)CO)C[C@H]2C)cc1 | x | x | x | x | 19 | x | x
CCOC(=O)c1ccc(N/C=C/C(=O)c2ccc(OC)c(OC)c2)cc1 | -6 | -18 | -3 | 0 | x | -342 | x
CCOc1ccc(C(=O)/C=C/c2ccc(SC)cc2)cc1 | -13 | 9 | -3 | -2 | -6 | -140 | x
O=C(NCC[C@@H]1CC[C@H](NC(=O)Nc2cc(F)ccc2F)[C@@H](CO)O1)Nc1ccc(F)cc1 | x | x | x | x | 21 | x | x
CO[C@@H]1CN(C)C(=O)c2cc(NC(=O)Nc3cccc(Cl)c3)ccc2OC[C@H](C)N(C)C[C@H]1C | x | x | x | x | -12 | x | x
CSc1cc(C)n(-c2ccc(Cl)cc2)c(=S)c1C(C)=O | 1 | 10 | 4 | 3 | x | 42* | 15
C[C@@H]1CN([C@H](C)CO)C(=O)Cc2cc(NC(=O)CCN3CCOCC3)ccc2O[C@H]1CN(C)S(C)(=O)=O | x | x | x | x | 10 | x | x
O=C1/C(=C2/NCCN2C2CC(=O)N(c3ccccc3)C2=O)CC/C1=C\c1ccccc1 (stereo not drawn) | -3 | -18 | -6 | -5 | -6 | 12 | x
COc1ccc(Cc2c(O)nc(SCC(=O)c3ccc(OC)cc3)[nH]c2=O)cc1 | 1 | 6 | -4 | -3 | -2 | 4 | x
Cc1cc(C(=O)N/N=C/c2c(C)nn(-c3ccccc3)c2Cl)n[nH]1 | -10 | -11 | -6 | 1 | -10 | 12 | x
C[C@@H]1CN([C@H](C)CO)S(=O)(=O)c2ccc(C3=CCCC3)cc2O[C@@H]1CN(C)C(=O)C1CCOCC1 | x | x | x | x | -4 | x | x
O=C(Nc1cccnc1)c1ccc(CN2CCc3ccccc3C2)cc1 | -4 | -14 | -9 | 2 | x | 51* | 34
COc1ccc(S(=O)(=O)N(C)C[C@@H]2Oc3ccc(NC(=O)C4CCCCC4)cc3C(=O)N([C@H](C)CO)C[C@H]2C)cc1 | x | x | x | x | -12 | x | x
CC1CCN(c2ccc(C(=O)NCc3ccco3)cc2[N+](=O)[O-])CC1 | 6 | -5 | -4 | 2 | -35 | 42* | 28
O=C(N[C@H]1CC[C@@H](CCNC(=O)C2CC2)O[C@@H]1CO)c1ccncc1 | x | x | x | x | -33 | x | x
CNc1ccc(/C=C2\COc3ccccc3C2=O)cc1[N+](=O)[O-] | -18 | -8 | -6 | 1 | x | 50* | 14
FC(F)(F)c1cc(Cl)c2nc(-c3ccccc3)c(Cc3ccsc3)n2c1 | x | x | x | x | -87 | -171 | x
COc1ccc(-c2noc(N(C)CC(=O)Nc3cccc(C(F)(F)F)c3)n2)cc1 | -5 | -21 | -8 | 1 | x | 43* | 33
SMILES | SENP7 inh | SENP6 inh | SENP8 block-1 | HSP90 inh | LGR2 antag | SENP8 block-2 | SENP8 conf
Cc1ccc(Sc2ncccc2COC(=O)Nc2ccccc2)cc1 | -1 | 15 | -15 | 0 | x | 40* | 9
C[C@H]1CN([C@@H](C)CO)C(=O)c2cc(NC(=O)CCN3CCOCC3)ccc2O[C@H]1CN(C)C(=O)NC1CCCCC1 | x | x | x | x | -15 | x | x
Cc1ccc(/C=N/NC(=O)c2ccco2)cc1 | 34 | 41 | 34 | 3 | 27 | 14 | x
C[C@@H]1CN([C@H](C)CO)C(=O)Cc2cc(NS(=O)(=O)c3cn(C)cn3)ccc2O[C@@H]1CN(C)C(=O)Nc1ccc2c(c1)OCO2 | x | x | x | x | 5 | x | x
C[C@@H]1CN([C@@H](C)CO)C(=O)c2cccc(NS(=O)(=O)c3ccc(Cl)cc3)c2O[C@@H]1CN(C)CC1CC1 | x | x | x | x | -5 | x | x
Cc1ccc(Cc2cnc(NC(=O)/C(C#N)=C/c3ccc(-c4ccccc4[N+](=O)[O-])o3)s2)cc1 | 8 | 16 | 7 | -1 | 3 | 47* | 18
COc1cccc(C2c3[nH]c4ccccc4c3C[C@H]3C(=O)N(c4ccccc4C(=O)NCCCN4CCOCC4)C(=O)N23)c1 (stereo partly drawn) | -7 | 2 | -11 | -2 | 4 | 51* | 13
C[C@H]1CN([C@@H](C)CO)C(=O)c2cccc(NS(C)(=O)=O)c2O[C@@H]1CN(C)Cc1ccc2c(c1)OCO2 | x | x | x | x | -9 | x | x
Cc1cc(NC(=O)CCC(=O)N(Cc2ccco2)C(C(=O)NC2CCCC2)c2ccccc2C)no1 (stereo not drawn) | -5 | -18 | -5 | 2 | x | 60* | 27
CCCC(=O)N1CCN(c2ccc(NC(=O)c3ccc(N4CCCC4)c([N+](=O)[O-])c3)cc2Cl)CC1 | 8 | -8 | 7 | x | 30 | 45* | 18
O=c1c2ccccc2c(C=NCCc2ccccc2)c(O)n1Cc1ccccc1 | 21 | 6 | 26 | -2 | 5 | 47* | 51*
Cc1cc2ncn(/N=C/c3ccc([N+](=O)[O-])s3)c2cc1C | x | x | x | 5 | 2 | 33 | x
O=C(/C=C/c1cccs1)c1ccc([N+](=O)[O-])cc1 | -5 | -10 | -7 | 3 | -17 | 50* | 8
CCS(=O)(=O)c1ccc(C=NNc2nc3ccccc3o2)cc1 | x | x | x | x | -63 | -220 | x
CCc1ccc2c(c1)c1nnc(NN)nc1n2CC | 0 | 7 | 6 | 1 | -9 | 72* | 11
O=C(O)c1ccccc1S(=O)(=O)NCC(O)COC1CCCCC1 (stereo not drawn) | -7 | -18 | -13 | 3 | x | 43* | 2
CCN(CC)c1ccc(N=Cc2ccc(N(CC)CC)cc2O)cc1 | 9 | 5 | 5 | 6 | x | 58* | 11
CCC(=O)c1ccc(OC(=O)c2cccs2)cc1 | -4 | -59 | -46 | -3 | x | 19 | x
CC(O)/C=C/C1OC(=O)CC1Nc1ccc(C=O)cc1 (stereo not drawn) | 1 | 3 | -7 | 2 | -1 | 52* | 15
COc1ccc2c3c1OC1CC(O)C=CC31CCN(C)C2 (stereo not drawn) | -4 | -6 | -8 | -5 | 3 | 42*! | 8
